{
  "source": "paper PMC8384837",
  "about": "“Expanding the binding specificity for RNA recognition by a PUF domain”",
  "data": [
    {"biological_target": "PUM1 PUF domain R1-RAS (Homo sapiens, UniProt Q14671 828-1176, S863R;R864A;Q867S)", "sequence (Q14671 828-1176 S863R/R864A/Q867S)": "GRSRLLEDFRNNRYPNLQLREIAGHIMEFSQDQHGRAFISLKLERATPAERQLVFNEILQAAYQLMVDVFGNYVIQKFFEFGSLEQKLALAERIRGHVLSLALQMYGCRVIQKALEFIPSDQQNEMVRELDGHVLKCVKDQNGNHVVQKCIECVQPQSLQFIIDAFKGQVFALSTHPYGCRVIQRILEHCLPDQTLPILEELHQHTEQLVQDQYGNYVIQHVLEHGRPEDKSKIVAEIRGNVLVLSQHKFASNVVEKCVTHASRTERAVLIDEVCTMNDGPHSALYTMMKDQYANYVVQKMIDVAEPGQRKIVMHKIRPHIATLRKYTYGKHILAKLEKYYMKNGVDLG", "assay": "yeast three-hybrid, YBZ-1, SC-Leu-His + 0.5 mM 3-AT, 4 days", "settings": "tags: N-Gal4 AD-HA kept; label: inside an RPR1-promoter hybrid RNA with tandem MS2 sites; ssRNA", "summary_of_the_method": "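The interaction score is the logarithmic change in variant frequency from input to selection. It uses log2, with a pseudocount of 1 for absent variants, and frequencies came from PCR-amplified, Illumina-sequenced repeat regions. The libraries were Pumilio-1 PUF domains randomized at the three base-contacting residues per repeat, co-expressed with matching RNA elements in strain YBZ-1 (LexA–MS2 coat fusion, HIS3 reporter). Plating lasted four days on SC-Leu (input) or SC-Leu-His + 0.5 mM 3-AT (selection).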", "values": [
      {"sequence": "GGCUAGAACUAGUGGAUCCCCCGGCGCCCGGCGGCUCGAGCCCGGGUAAGUGUAAAUUGUCUGCAUGCCGCCGGGCGCCAUGCCUGCAGGUCGACUCUAGAAAACAUG", "binding signal": "2.89 log2 enrichment (interaction score)"},
      {"sequence": "GGCUAGAACUAGUGGAUCCCCCGGCGCCCGGCGGCUCGAGCCCGGGUAAGUGUAAAUGGUCUGCAUGCCGCCGGGCGCCAUGCCUGCAGGUCGACUCUAGAAAACAUG", "binding signal": "1.5 log2 enrichment (interaction score)"},
      {"sequence": "GGCUAGAACUAGUGGAUCCCCCGGCGCCCGGCGGCUCGAGCCCGGGUAAGUGUAAAUCGUCUGCAUGCCGCCGGGCGCCAUGCCUGCAGGUCGACUCUAGAAAACAUG", "binding signal": "3.1 log2 enrichment (interaction score)"}
    ]}
  ]
}
